In PubChem BioAssay (EPA / NIEHS) one finds outcome and AC50 data, which are given here for 7 compounds.

SMILES strings stand for the structures. Calls of active or inactive are those of the source. How the source made its calls: active means hit-call score of the fitted dose curve at least 0.9, where 1 is the maximum; inactive means score below 0.9.

Experiment [1] is described as follows: APR_HepG2_CellCycleArrest_24hr: Apredica 24-hour HepG2 Assay for Cell Cycle Arrest (AID 2282905).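 Further: cell cycle arrest scored as ratio of 2N to 4N nuclear DNA content.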 To be noted: imaging, actives raise or lower the signal. A digest of the protocol:
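Readout: Hoechst 33342 nuclear DNA content by high-content fluorescent imaging, six images/well, 20x. Human HepG2 liver cells, 24 hr compound exposure, 0.39–200 uM, final DMSO 0.5% v/v. Gain or loss fitted relative to DMSO baseline.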

A short description of experiment [2]: APR_HepG2_NuclearSize_24hr: Apredica 24-hour HepG2 Assay for Nuclear Size (AID 2282907). To be noted: high-content imaging, actives raise or lower the signal. A digest of the protocol: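 Read-out: nuclear diameter from Hoechst 33342 (2 ug/mL) imaging of fixed HepG2 cells, 20x, six fields/well. Compounds ran at 0.39–200 uM for 24 hr, 0.5% DMSO final. Gain or loss was fitted bidirectionally relative to the DMSO baseline.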

Experiment [3] in a line: APR_HepG2_CellLoss_24hr: Apredica 24-hour HepG2 Assay for Cell Loss (AID 2282908).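 On AC50: fit in both directions so a hit may be cell loss or gain.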 The note with it: high-content imaging. A digest of the protocol:
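Read-out: Hoechst 33342-stained nuclei counted by automated fluorescence imaging after formaldehyde fixation and Triton permeabilization. Ten concentrations, 0.39 to 200 uM, duplicate wells, 0.5% DMSO final. Gain or loss of signal fitted relative to DMSO baseline.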

The nature of experiment [4]: APR_HepG2_MicrotubuleCSK_24hr: Apredica 24-hour HepG2 Assay for Microtubule CSK Stabilty (AID 2282909). The note with it: HepG2 microtubule cytoskeleton imaging, actives raise or lower the signal. A digest of the protocol: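 Read-out: alpha-tubulin immunofluorescence intensity by automated high-content imaging of fixed HepG2 cells after 24 h compound treatment. Ten concentrations, 0.39 to 200 uM, in duplicate; DMSO 0.5% v/v. Taxol positive control; DMSO-normalized bidirectional curve fitting.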

A short description of experiment [5]: APR_HepG2_MitoticArrest_24hr: Apredica 24-hour HepG2 Assay for Mitotic Arrest (AID 2282910). The note with it: high-content imaging, actives raise or lower the signal. A digest of the protocol:
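Treatment lasted 24 hr in the human HepG2 line at 0.39–200 uM, solvent held at 0.5% DMSO. Fixed cells were stained with Hoechst 33342 and anti-phospho-histone H3, imaged at 20x, and analysed by gain- or loss-of-signal fitting against DMSO.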

Experiment [6] in a line: APR_HepG2_MitoMembPot_24hr: Apredica 24-hour HepG2 Assay for Mitochondrial Membrane Potential (AID 2282911). The note with it: imaging, actives raise or lower the signal. A digest of the protocol:
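Cells are dosed for 24 hr across 0.39 to 200 uM with solvent held at 0.5% DMSO. They are then stained with 250 nM MitoTracker Red CMXRos for 30 min, fixed in 3.7% formaldehyde and imaged.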

Experiment [7] is described as follows: APR_HepG2_MitoMass_24hr: Apredica 24-hour HepG2 Assay for Mitochondrial Mass (AID 2282912). The note with it: high-content imaging, actives raise or lower the signal. A digest of the protocol:
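HepG2, 24 hr dosing, 10 concentrations 0.39–200 uM in duplicate, DMSO 0.5% final. MitoTracker Red CMXRos 250 nM, 30 min pre-fix; 3.7% formaldehyde fix. Imaging-based fluorescence intensity; gain/loss fit vs DMSO baseline.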

A short description of experiment [8]: APR_HepG2_p53Act_24hr: Apredica 24-hour HepG2 Assay for p53 Activation (AID 2282913).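 Further: p53 protein immunofluorescence averaged per cell in HepG2 with Hoechst nuclei.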 To be noted: high-content imaging, actives raise or lower the signal. A digest of the protocol: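 Human HepG2 liver cells; 24 hr cpd treatment, 0.39–200 uM, 0.5% DMSO final. Fixed in 3.7% formaldehyde, permeabilized with 0.5% Triton X-100, stained with anti-p53/Cy5 plus Hoechst 33342. Six images per well at 20x; gain or loss vs DMSO.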

Experiment [9] is described as follows: APR_HepG2_CellCycleArrest_72hr: Apredica 72-hour HepG2 Assay for Cell Cycle Arrest (AID 2282914). To be noted: high-content imaging, actives raise or lower the signal. The method, boiled down:
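Read-out is Hoechst-stained nuclear DNA content measured by automated fluorescence imaging (20x, six images per well), fitted in both directions relative to DMSO. Human HepG2 liver cells received 0.39–200 uM compound for 72 hr at 0.5% v/v DMSO.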

Experiment [10] is described as follows: APR_HepG2_CellLoss_72hr: Apredica 72-hour HepG2 Assay for Cell Loss (AID 2282915). The note with it: high-content imaging. A digest of the protocol: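 HepG2 cells were exposed for 72 hr to compounds at 0.39–200 uM (ten concentrations, duplicate) in 0.5% v/v final DMSO. Nuclei were stained with Hoechst 33342 after 3.7% formaldehyde fixation, imaged at 20x, and counted; fits bidirectional versus DMSO.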

The nature of experiment [11]: APR_HepG2_P-H2AX_72hr: Apredica 72-hour HepG2 Assay for H2AX Phosphorylation (AID 2282916).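 Further: phospho-histone H2A.x immunostain intensity per cell marking DNA damage.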 The note with it: imaging, actives raise or lower the signal. A digest of the protocol:
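Readout: phospho-H2A.x immunofluorescence (FITC secondary) plus Hoechst nuclear stain, high-content imaging at 20x, six fields/well. HepG2, 72 hr compound exposure, 0.39–200 uM, final DMSO 0.5% v/v. Gain or loss fitted relative to DMSO baseline.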

The nature of experiment [12]: APR_HepG2_MitoMembPot_72hr: Apredica 72-hour HepG2 Assay for Mitochondrial Membrane Potential (AID 2282917). To be noted: imaging, actives raise or lower the signal. A digest of the protocol: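 HepG2 cells exposed 72 h to compounds at 0.39–200 uM (0.5% v/v DMSO, duplicates); MitoTracker Red CMXRos 250 nM loaded 30 min before 3.7% formaldehyde fixation, imaged by HCS fluorescence. Bidirectional fit versus DMSO.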

Experiment [13] in a line: APR_HepG2_MicrotubuleCSK_72hr: Apredica 72-hour HepG2 Assay for Microtubule CSK Stabilty (AID 2282919). To be noted: HepG2 microtubule cytoskeleton, high-content imaging, actives raise or lower the signal. The method, boiled down: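 Ten-point dosing (0.39–200 uM, 0.5% DMSO) of HepG2 for 72 hr, with taxol as the cytoskeletal positive control. The cells were formaldehyde-fixed and then stained with alpha-tubulin/Cy5 and Hoechst. Imaging at 20x used a −2 um Z offset for tubulin.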

Experiment [14] is described as follows: APR_HepG2_P-H2AX_24hr: Apredica 24-hour HepG2 Assay for H2AX Phosphorylation (AID 2282920). To be noted: high-content imaging, actives raise or lower the signal. The method, boiled down:
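HepG2, 24 hr, cpd 0.39–200 uM (10 conc, duplicate), DMSO 0.5% v/v final. Fix 3.7% formaldehyde, Triton X-100 permeabilize, anti-phospho-H2A.x 1:200 + Hoechst 2 ug/mL. Imaged, bidirectional fit vs DMSO.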

Experiment [15] in a line: APR_HepG2_StressKinase_24hr: Apredica 24-hour HepG2 Assay for Stress Kinase (AID 2282922). The note with it: HepG2 stress kinase (phospho-c-Jun) imaging, actives raise or lower the signal. The method, boiled down: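 After 24 hr compound treatment (up to 200 uM, final DMSO 0.5% v/v), HepG2 cells are fixed and multiplex-labeled; phospho-c-Jun intensity is captured by high-content fluorescence imaging and analyzed relative to DMSO.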

Experiment [16] is described as follows: APR_HepG2_p53Act_72hr: Apredica 72-hour HepG2 Assay for p53 Activation (AID 2282923).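 Further: average cellular p53 protein immunofluorescence intensity in HepG2 cells.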 To be noted: high-content imaging, actives raise or lower the signal. A digest of the protocol: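 Readout: p53 immunofluorescence quantified by automated high-content imaging at 20x, six fields per well, nuclei located via Hoechst. Dosing ran 72 hr over ten concentrations from 0.39 to 200 uM; bidirectional curve fitting against DMSO baseline.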

The nature of experiment [17]: APR_HepG2_MitoMass_72hr: Apredica 72-hour HepG2 Assay for Mitochondrial Mass (AID 2282924).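 Further: MitoTracker Red CMXRos stain intensity per cell imaged as mitochondrial mass.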 The note with it: high-content imaging, actives raise or lower the signal. The method, boiled down:
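Steps: treat HepG2 72 hr (0.39–200 uM, duplicate wells); load MitoTracker Red CMXRos, 250 nM, 30 min; fix with 3.7% formaldehyde, permeabilise with 0.5% Triton X-100; capture images, nuclei via Hoechst 33342; fit bidirectionally against DMSO.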

Experiment [18] can be described thus: APR_HepG2_NuclearSize_72hr: Apredica 72-hour HepG2 Assay for Nuclear Size (AID 2282925). To be noted: high-content imaging, actives raise or lower the signal. A digest of the protocol:
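Compounds (0.39–200 uM, final DMSO 0.5%) were applied to HepG2 for 72 hr. Cells were then formaldehyde-fixed, permeabilized and labelled with Hoechst 33342. Nuclear diameter was quantified from six images per well.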

A short description of experiment [19]: APR_HepG2_StressKinase_72hr: Apredica 72-hour HepG2 Assay for Stress Kinase (AID 2282921). The note with it: HepG2 stress kinase (phospho-c-Jun) imaging, actives raise or lower the signal. The method, boiled down: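 Phospho-c-Jun immunofluorescence measured by high-content imaging at 20x, six fields per well; bidirectional curve fitting against DMSO as baseline. Dosing: 0.39–200 uM, 72 h, 0.5% DMSO final.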

As to `O=C(O)Cc1cc(I)c(Oc2ccc(O)c(I)c2)c(I)c1`, the compound was classed as inactive in experiment [1], in [2], in experiment [3], in experiment [4], in [5] and in experiment [6]. Moreover, the outcome in experiment [7], in experiment [8], in [9], in experiment [10], in experiment [11] and in [12] was inactive. Further, the outcome in experiment [13], in [14], in [15], in experiment [16], in experiment [17] and in experiment [18] was inactive.
As a reminder, the AC50 is the concentration at which the activity in the assay is half-maximal. `CC[C@H](NC(=O)c1cc(F)ccc1NS(=O)(=O)c1cccc2cccnc12)c1ccccc1`: the outcome in experiment [1], in experiment [2], in [3], in experiment [4], in experiment [5] and in experiment [7] was inactive. The outcome in [8], in [9], in [11], in experiment [12], in [13] and in [14] was inactive. In addition, the outcome in [15], in experiment [16], in experiment [17] and in experiment [18] was inactive. The AC50 was 105 µM (active) in experiment [6] and 78.4 µM (active) in experiment [10].
On to `O=C1CCC(C2CCCCC2)CC1`, for which the outcome in experiment [1], in [2], in experiment [3], in experiment [4], in experiment [5] and in experiment [7] was inactive. In addition, the result in experiment [8], in experiment [9], in experiment [10], in experiment [11], in [12] and in experiment [13] was inactive. In addition, the compound was classed as inactive in experiment [14], in [19], in experiment [15], in experiment [16], in [17] and in experiment [18]. The half-maximal activity concentration (AC50) in experiment [6] is 19.8 µM (active).
For the compound `Clc1ccccc1C(c1ccccc1)(c1ccccc1)n1ccnc1`, the result in experiment [1], in experiment [6], in experiment [7], in [8], in experiment [12] and in [13] was inactive. Further, the outcome in experiment [17] was inactive. Further, the concentration at half-maximal activity (AC50) in experiment [2] is 72.3 µM (active); in experiment [3], 20.3 µM (active); in experiment [4], 30.7 µM (active); in experiment [5] it was 31.6 µM (active); in experiment [9] it was 13.8 µM (active); in [10], 18.9 µM (active). In addition, the concentration at half-maximal activity (AC50) in [11] is 25.8 µM (active); in experiment [14], 79.4 µM (active); in experiment [15], 62 µM (active); in experiment [16], 29.8 µM (active); in [18], 55.5 µM (active).
Turning to `CCCCCCCCOc1ccc(C(=O)c2ccccc2)c(O)c1`, the concentration at half-maximal activity (AC50) in experiment [1] was 103 µM (active); in experiment [9], 164 µM (active); in experiment [10] it was 91.6 µM (active). For the same compound, the outcome in [2], in experiment [3], in [4], in experiment [5], in [6] and in experiment [7] was inactive. Moreover, the outcome in experiment [8], in [11], in experiment [12], in [13], in experiment [14] and in experiment [15] was inactive. The compound was called inactive in [16], in experiment [17] and in experiment [18].
On to `O=CCCCC=O`, for which the outcome in experiment [1], in experiment [2], in experiment [3], in [4], in experiment [5] and in experiment [6] was inactive. In addition, the call in experiment [7], in [8], in experiment [9], in experiment [10], in experiment [11] and in experiment [12] was inactive. For the same compound, the compound was classed as inactive in experiment [13], in experiment [14], in experiment [15], in experiment [16], in experiment [17] and in experiment [18].
With `C[C@]12CC[C@@H]3c4ccc(O)cc4CC[C@H]3[C@@H]1CCC2=O`, the outcome in experiment [1], in [2], in [3], in [4], in experiment [5] and in experiment [6] was inactive. In addition, the result in experiment [7], in experiment [9], in experiment [10], in experiment [11], in experiment [12] and in [13] was inactive. Besides, the result in experiment [14], in experiment [19], in experiment [15], in [17] and in experiment [18] was inactive.
